In all, about 5,500 compounds went through this assay and about 2,000 (36%) were called active. Not shown: some 18% with an inconclusive outcome. Cut-off read from the data, not from the text of the source: active = normalized growth mostly below about 0.91 (no sharp cut-off); inconclusive = no clear call, values can overlap the other calls; inactive = mostly above about 0.92. The list shows a part of the results.
Test: chemical genetic growth profiling, strain panel (AID 1159580);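 note: tested at 20 µM; growth read once vehicle control cultures reached saturation at 30 °C; 1 = growth at the plate median or of vehicle wells; lower values mean less growth of the strain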
Settings: growth OD
[1] = S. cerevisiae deletion strains, locus YBR021W, strain FUR4, hits give low values
[2] = S. cerevisiae deletion strains, locus YBR229C, strain ROT2, hits give low values
[3] = S. cerevisiae deletion strains, locus YCL029C, strain bik1, hits give low values
[4] = S. cerevisiae deletion strains, locus YDL035C, strain GPR1, hits give low values
[5] = S. cerevisiae deletion strains, locus YDL074C, strain BRE1, hits give low values
[6] = S. cerevisiae deletion strains, locus YDL101C, strain DUN1, hits give low values
[7] = S. cerevisiae deletion strains, locus YDL185W, strain tfp1, hits give low values
[8] = S. cerevisiae deletion strains, locus YDL192W, strain arf1, hits give low values
[9] = S. cerevisiae deletion strains, locus YDR101C, strain arx1, hits give low values
[10] = S. cerevisiae deletion strains, locus YDR162C, strain NBP2, hits give low values
[11] = S. cerevisiae deletion strains, locus YDR318W, strain mcm21, hits give low values
[12] = S. cerevisiae deletion strains, locus YDR388W, hits give low values
[13] = S. cerevisiae deletion strains, locus YDR502C, strain sam2, hits give low values
[14] = S. cerevisiae deletion strains, locus YER110C, hits give low values
[15] = S. cerevisiae deletion strains, locus YER155C, strain BEM2, hits give low values
[16] = S. cerevisiae deletion strains, locus YER167W, strain BCK2, hits give low values
[17] = S. cerevisiae deletion strains, locus YGL078C, strain dbp3, hits give low values
[18] = S. cerevisiae deletion strains, locus YGL086W, strain mad1, hits give low values
[19] = S. cerevisiae deletion strains, locus YGL248W, strain PDE1, hits give low values
[20] = S. cerevisiae deletion strains, locus YGR135W, strain pre9, hits give low values
[21] = S. cerevisiae deletion strains, locus YGR252W, strain gcn5, hits give low values
[22] = S. cerevisiae deletion strains, locus YHR079C, strain IRE1 (second series), hits give low values
[23] = S. cerevisiae deletion strains, locus YHR094C, strain hxt1, hits give low values
[24] = S. cerevisiae deletion strains, locus YHR129C, strain ARP1, hits give low values
[25] = S. cerevisiae deletion strains, locus YHR200W, strain rpn10, hits give low values
[26] = S. cerevisiae deletion strains, locus YIL066C, strain RNR3, hits give low values
[27] = S. cerevisiae deletion strains, locus YIL073C, strain SPO22, hits give low values
[28] = S. cerevisiae deletion strains, locus YIL125W, strain kgd1, hits give low values
[29] = S. cerevisiae deletion strains, locus YIR030C, strain dcg1, hits give low values
[30] = S. cerevisiae deletion strains, locus YJL095W, strain BCK1, hits give low values
[31] = S. cerevisiae deletion strains, locus YJL134W, strain LCB3, hits give low values
[32] = S. cerevisiae deletion strains, locus YJL168C, strain set2, hits give low values
[33] = S. cerevisiae deletion strains, locus YJL187C, strain SWE1 (second series), hits give low values
[34] = S. cerevisiae deletion strains, locus YJR043C, strain POL32, hits give low values
[35] = S. cerevisiae deletion strains, locus YKL068W, hits give low values
[36] = S. cerevisiae deletion strains, locus YKL085W, strain MDH1 (second series), hits give low values
[37] = S. cerevisiae deletion strains, locus YKL085W, strain MDH1, hits give low values
[38] = S. cerevisiae deletion strains, locus YKR001C, strain vps1, hits give low values
[39] = S. cerevisiae deletion strains, locus YLR039C, strain RIC1, hits give low values
[40] = S. cerevisiae deletion strains, locus YLR058C, strain SHM2, hits give low values
[41] = S. cerevisiae deletion strains, locus YLR102C, strain apc9, hits give low values
[42] = S. cerevisiae deletion strains, locus YLR268W, strain sec22, hits give low values
[43] = S. cerevisiae deletion strains, locus YLR371W, strain rom2, hits give low values
[44] = S. cerevisiae deletion strains, locus YLR418C, strain cdc73, hits give low values
[45] = S. cerevisiae deletion strains, locus YML016C, strain PPZ1, hits give low values
[46] = S. cerevisiae deletion strains, locus YML032C, strain rad52, hits give low values
[47] = S. cerevisiae deletion strains, locus YML124C, strain tub3, hits give low values
[48] = S. cerevisiae deletion strains, locus YMR078C, strain ctf18, hits give low values
[49] = S. cerevisiae deletion strains, locus YMR223W, strain ubp8, hits give low values
[50] = S. cerevisiae deletion strains, locus YMR307W, strain GAS1, hits give low values
[51] = S. cerevisiae deletion strains, locus YNL067W, strain RPL9B, hits give low values
[52] = S. cerevisiae deletion strains, locus YNL153C, strain GIM3, hits give low values
[53] = S. cerevisiae deletion strains, locus YNL233W, strain BNI4, hits give low values
[54] = S. cerevisiae deletion strains, locus YNL250W, strain rad50, hits give low values
[55] = S. cerevisiae deletion strains, locus YNL271C, strain bni1, hits give low values
[56] = S. cerevisiae deletion strains, locus YNL298W, strain CLA4, hits give low values
[57] = S. cerevisiae deletion strains, locus YNL307C, strain MCK1, hits give low values
[58] = S. cerevisiae deletion strains, locus YNR052C, strain pop2, hits give low values
[59] = S. cerevisiae deletion strains, locus YOL006C, strain TOP1, hits give low values
[60] = S. cerevisiae deletion strains, locus YOL012C, strain htz1
[61] = S. cerevisiae deletion strains, locus YOL147C, strain pex11, hits give low values
[62] = S. cerevisiae deletion strains, locus YOR061W, strain CKA2, hits give low values
[63] = S. cerevisiae deletion strains, locus YOR069W, strain VPS5, hits give low values
[64] = S. cerevisiae deletion strains, locus YOR136W, strain idh2, hits give low values
[65] = S. cerevisiae deletion strains, locus YOR144C, strain elg1, hits give low values
[66] = S. cerevisiae deletion strains, locus YOR184W, strain ser1, hits give low values
[67] = S. cerevisiae deletion strains, locus YOR316C, strain cot1, hits give low values
[68] = S. cerevisiae deletion strains, locus YPR119W, strain clb2, hits give low values
[69] = S. cerevisiae deletion strains, locus YPR141C, strain kar3, hits give low values
[70] = S. cerevisiae deletion strains, locus YPR163C, strain tif3, hits give low values
[71] = S. cerevisiae deletion strains, locus YPR167C, strain met16, hits give low values
[72] = S. cerevisiae deletion strains, strain wtn01, hits give low values

Measured: normalized growth

COc1c(CC=C(C)C)c2c(c3oc(=O)c(-c4ccc(O)cc4)c(O)c13)C=CC(C)(C)O2
active: [3] 0.841 | [5] 0.687 | [8] 0.875 | [11] 0.896 | [15] 0.752 | S. cerevisiae deletion strains, locus YGR229C, strain SMI1, hits give low values 0.722 | [24] 0.899 | [25] 0.908 | [30] 0.74 | [38] 0.869 | [42] 0.853 | [43] 0.769 | [44] 0.649 | [46] 0.896 | [57] 0.677 | [61] 0.902 | [66] 0.476 | [70] 0.84
inactive: [1] 0.918 | [2] 1.01 | [4] 0.918 | [6] 0.964 | [7] 1.03 | [9] 0.92 | S. cerevisiae deletion strains, locus YDR150W, strain NUM1, hits give low values 1.03 | [10] 0.875 | [12] 0.975 | [13] 0.94 | S. cerevisiae deletion strains, locus YEL061C, strain CIN8, hits give low values 0.968 | [14] 0.986 | [16] 0.951 | [17] 1 | [18] 0.937 | [19] 0.921 | [20] 0.989 | [21] 1.02 | S. cerevisiae deletion strains, locus YHR030C, strain SLT2, hits give low values 0.974 | [22] 0.979 | [23] 0.976 | [26] 0.903 | [27] 0.952 | [28] 0.957 | [29] 0.953 | [31] 1.01 | [32] 0.961 | [33] 0.945 | [34] 0.947 | S. cerevisiae deletion strains, locus YKL009W, strain mrt4, hits give low values 0.985 | [35] 1.01 | [36] 0.958 | [37] 0.958 | [39] 0.889 | [40] 0.912 | [41] 0.978 | [45] 0.992 | [47] 0.983 | [48] 0.98 | [49] 0.925 | [50] 0.773 | [51] 0.97 | [52] 0.922 | [53] 0.881 | [54] 1.04 | [55] 0.998 | [56] 0.989 | S. cerevisiae deletion strains, locus YNL322C, strain KRE1, hits give low values 0.972 | [58] 0.917 | [59] 0.779 | [60] 0.812 | [62] 0.982 | [63] 0.997 | [64] 0.934 | [65] 0.968 | [67] 0.976 | [68] 0.977 | [69] 1 | [71] 0.938 | [72] 0.905

COc1c(CC=C(C)C)c2c(c3oc(=O)c(-c4ccc(OC(C)=O)cc4)c(OC(C)=O)c13)C=CC(C)(C)O2
inactive: S. cerevisiae deletion strains, locus YAL013W, strain DEP1, hits give low values 0.996 | [1] 0.986 | [2] 1.03 | [3] 1.02 | [4] 1.04 | [5] 1.08 | [6] 1.03 | [7] 1.02 | [8] 1.05 | [9] 1.01 | [10] 1.04 | [11] 1.02 | [12] 1.02 | [13] 1.03 | [14] 1.01 | [15] 1.01 | [16] 1.02 | [17] 1 | [18] 1.03 | [19] 1.08 | [20] 1.02 | [21] 1.1 | [22] 1.02 | [23] 1 | [24] 1 | [25] 1.03 | [26] 1.02 | [27] 1.06 | [28] 1.02 | [29] 0.996 | [30] 1.12 | [31] 1.01 | [32] 0.997 | [33] 1.03 | [34] 1.07 | S. cerevisiae deletion strains, locus YJR075W, strain HOC1, hits give low values 1.03 | [35] 0.995 | [36] 1.01 | [37] 1.01 | S. cerevisiae deletion strains, locus YKL190W, strain CNB1, hits give low values 0.997 | [38] 1.05 | [39] 1.12 | [40] 1.04 | [41] 1 | [42] 1.04 | S. cerevisiae deletion strains, locus YLR330W, strain CHS5, hits give low values 1.02 | [43] 1.05 | [44] 1.08 | [45] 1.03 | [46] 1.01 | [47] 0.994 | [48] 1 | [49] 1.03 | [50] 1.15 | [51] 1 | [52] 1.03 | [53] 1.06 | [54] 0.989 | [55] 1.01 | [56] 1.01 | [57] 1 | [58] 1.01 | [59] 1.17 | [60] 1.04 | [61] 1.02 | [62] 1.02 | [63] 1.02 | [64] 1 | [65] 1.01 | [66] 1.04 | [67] 1.01 | [68] 1 | [69] 1 | [70] 1.02 | [71] 1 | [72] 1.04 | S. cerevisiae strains, strain wild type, hits give low values 1.02
